Experimental findings from PubChem BioAssay AID382 (SGCOxCompounds, 2006) are described below.

The source made the active and inactive calls. How the calls were made is not given here.

Chain of Dual specificity protein kinase CLK1 (Homo sapiens) (P49759 whole entry, looked up): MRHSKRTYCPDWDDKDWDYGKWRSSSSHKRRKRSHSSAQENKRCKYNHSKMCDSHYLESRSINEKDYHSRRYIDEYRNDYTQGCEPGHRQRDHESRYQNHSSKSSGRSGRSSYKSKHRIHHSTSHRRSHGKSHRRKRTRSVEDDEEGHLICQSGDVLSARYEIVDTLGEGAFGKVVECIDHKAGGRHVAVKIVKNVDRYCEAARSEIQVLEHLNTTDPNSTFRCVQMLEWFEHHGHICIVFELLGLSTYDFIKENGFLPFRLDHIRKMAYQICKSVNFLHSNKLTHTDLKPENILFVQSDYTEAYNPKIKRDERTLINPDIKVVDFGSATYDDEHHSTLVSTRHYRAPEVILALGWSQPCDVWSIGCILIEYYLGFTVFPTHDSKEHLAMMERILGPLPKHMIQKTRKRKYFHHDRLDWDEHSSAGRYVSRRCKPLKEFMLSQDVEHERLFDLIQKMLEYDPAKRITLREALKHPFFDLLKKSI

This assay has as its target Dual specificity protein kinase CLK1 (Homo sapiens) (UniProt P49759). Kind of assay: ligand-induced CLK1 melting temperature shift – biophysical, recombinant human kinase, DSF (AID 382). The following applies: Recombinant CLK1, thermal shift (DSF), at 10 µM, protein 2 µM, buffer 10 mM HEPES, NaCl 150 mM, active compounds read high.
As for `O=C1NC(=O)c2c1c1c3ccccc3n3c1c1c2c2ccccc2n1[C@@H]1CCC3O1`, the Tm shift was 6.44 Celsius (active). The same measure for `CCn1cnc2c(Nc3cccc(Cl)c3)nc(N[C@@H]3CCCC[C@@H]3N)nc21`: 6.54 Celsius (active); for `COc1ccc2c(c1)/C(=C/c1cnc[nH]1)C(=O)N2`: 3.63 Celsius (active); for `O=C1Nc2ccccc2/C1=C\c1cnc[nH]1`: 3.76 Celsius (active).
